Sampled rows, rich in hits. Any-hit rate of the full collection: about 10%.
BAZ2B inh: blocks human BAZ2B. Q9UIF8. AlphaScreen BAZ2B-H3K14Ac peptide displacement. Potency, µM (doses to about 114 µM), for the others: at the highest dose activity change, negative = inhibition, actives largely listed as inhibitors. 360,000 compounds, 4.4% hits; note: % is set by controls: 0 for no effect and ±100 for the full control effect; nearly all actives have a fitted effect of over 60% in size
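BAZ2B 50 nM plus b-H3(5-23)K14Ac 50 nM, PBS pH 7.4/0.01% Tween-20, 30 min RT; compound added (max 110 uM), 30 min RT; streptavidin donor/Ni-chelate acceptor beads 10 ug/mL final, 20 min dark; AlphaScreen read.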
HP1b binding inh: HP1-beta chromodomain-methylated histone interaction inhibition. P83916. AlphaScreen HP1-beta / biotin-H3K9me3 peptide binding. Potency, µM (highest dose often 114 µM), without a hit: at the highest dose activity change, negative = inhibition, actives largely listed as inhibitors. 390,000 compounds, 0.56% hits. AID 540317; note: nearly all actives have a fitted effect of over 70% in size
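Compound inhibition of the preformed complex between 50 nM HP1-beta and 50 nM biotinylated H3K9me3 peptide was read by AlphaScreen. Buffer was PBS pH 7.4 with 0.01% Tween-20. Incubations ran 30 min at room temperature, with 10 ug/mL donor/acceptor beads.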
JMJD2A Tudor: inhibitors of human JMJD2A Tudor domain. O75164. AlphaScreen JMJD2A-Tudor / H3K4me3 peptide binding. Potency, µM (series often up to 114 µM), for inactives: at the top dose activity change, negative = inhibition, actives largely listed as inhibitors. 390,000 compounds, 4.4% hits. AID 504339; note: % is set by controls: 0 for no effect and ±100 for the full control effect; nearly all actives have a fitted effect of over 50% in size
GLS inh: glutaminase GLS (human) inhibition; Potency, µM (top dose mostly 45.5 µM), for the others: at the top dose activity change, negative = inhibition, most hits filed as inhibitors; O94925; 410,000 compounds, 0.21% hits; GLS enzymatic activity, qHTS titration; note: % is set by controls: 0 for no effect and ±100 for the full control effect
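hKGA; 45 mM KH2PO4 pH 8.2 + 0.02% Tween-20; cpd via pin tool; 1 mM Gln soln; GluOx/HRP/Amplex Red; RT 30 min; fluor. t0 & final.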
G9a block: G9a (human) methyltransferase inhibition; Potency, µM (titrated, usually from 102 µM), without a hit: at the top dose activity, negative = inhibition, most hits filed as inhibitors; G9a H3K9 monomethylation, AlphaScreen, 2 h; 350,000 compounds, 8.8% hits; AID 504332; note: % is set by controls: 0 for no effect and ±100 for the full control effect; nearly all actives have a fitted effect of over 75% in size
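G9a (20 nM) preincubated 15 min RT with compounds, then 500 nM biotinylated H3K9 peptide and 20 uM SAM added; 2 h RT reaction. Monomethyl-H3K9 product detected by AlphaScreen with anti-H3K9me1 antibody, streptavidin donor and anti-rabbit IgG acceptor beads.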
* = called active by the depositor; ? = inconclusive; nt = not tested or not shown; ! = not confirmed by another sample; [ ] = another dose, or the depositor's remark. Calls come from the whole dose curve; as a rule, active = well fitted curve in the direction sought with a large enough effect; inconclusive = small, poorly fitted or top-dose-only effect, or another doubt; inactive = no such curve, though single readings can be large; an effect the other way counts as inactive or inconclusive. Potency is the fitted concentration of half-maximal effect.

SMILES	BAZ2B inh	HP1b binding inh	JMJD2A Tudor	GLS inh	G9a block
O=C(c1ccccc1)c1ccc2ccccc2n1	39%	87%	10%	-11%	-2%[12.7 µM]
COc1ccccc1OCCNc1ccc(S(=O)(=O)N2CCCC2)cn1	7%	34%	-5%	13%	2%
CCN(CC)c1ccc(NC(=O)COC(=O)COc2ccccc2[N+](=O)[O-])cc1	45µM*	-66%	32µM*	21%	7.1µM*
COc1cc(/C=N/Nc2cc(C)nc(N)n2)ccc1O	-12%	29%	-7%	10µM*	14%
O=c1ccn(CCOc2ccc(Cl)cc2)c(=O)[nH]1	-7%	9%	9%	10%	-14%[2.33 µM]
Cc1cc(OCC(O)CNC(C)c2ccccc2)ccc1C(C)C (stereo unspecified)	6%	60%	-28%	-9%	nt
COc1ccc(C(=O)CN2CCN(c3cc(C)nc4ccccc34)CC2)cc1	-12%	37%	-17%	1%	13µM*
C/C(=N\NC(=O)c1cccc(N/N=C(\C)c2ccccc2)c1)c1ccccc1	-24%	-6%	-28%	?	2.8µM*
COc1ccc(N=C2NN=C(c3ccc4c(c3)OCCO4)CS2)cc1	?	?	?	-4%	45µM*
O=C(NCc1ccccc1)C(=O)NCC(c1cccnc1)N1CCN(c2ccccc2)CC1 (stereo unspecified)	-7%	85%	27%	14%	3%[59 µM]
C/C(=N/Nc1cc(-c2ccccc2)nc(-c2ccccc2)n1)c1ccc(O)cc1	-36%	6%	-33%	13%	-17%[59 µM]
N#C/C(=N\Nc1ccccc1)C(N)=S	?	-21%	22µM*	11µM*	1.6µM*
CS(=O)(=O)c1ccccc1-c1nnc(NC(=O)Cc2ccccc2)o1	25µM*	8%	79µM*	6%	?
COCCNC(=O)c1cc2ncc(Br)cn2n1	-2%	28%	0%	-11%	2%[59 µM]
Cc1ccc(-c2nn(-c3cccc(F)c3)cc2CN(Cc2nccn2C)C(C)C)o1	?	?	?	?	10µM*
CN1c2ccccc2C(C)(C)C12C=Nc1c(cc(N3CCOCC3)c3ccccc13)O2 (stereo unspecified)	?	-15%	?	-13%	45µM*
S=c1[nH]nc(NCCCN2CCOCC2)s1	32µM*	?	3.5µM*	?	1.3µM*
CC(C)c1nc(SCC(=O)Nc2ccc(N(C)C)cc2)c2ccccc2n1	?	-12%	?	20%	8.9µM*
COCCCNC(=O)Cn1c(=O)n(Cc2ccc(C(=O)NCc3ccc(C)cc3)cc2)c(=O)c2ccccc21	-20%	15%	-24%	-1%	-4%[59 µM]
COc1ccc(CC(NC(C)=O)C(=O)NC2CCN(c3c4c(nc5ncnn35)CCC4)CC2)cc1OC (stereo unspecified)	3%	12%	8%	-6%	5%[12.7 µM]
S=c1[nH]c2cc3c(cc2[nH]1)OCCO3	-13%	3%	-32%	-25%	3.5µM*
Cc1ccc(Nc2nc(N)nc(CN3CCN(C)CC3)n2)cc1C	12%	nt	nt	nt	?
COC(=O)C1=C(C)N(c2ccccc2)C(=S)NC1c1ccccc1C(F)(F)F (stereo unspecified)	?	18%	?	15%	50µM*
COc1ccc2oc(=O)c(C(=O)N3CCN(c4ccccc4C)CC3)cc2c1	-18%	48%	1%	7%	-31%[12.7 µM]
COC(=O)c1nnc(-c2ccccc2)nc1OC	0%	32%	6%	0%	8%[59 µM]
SMILES	BAZ2B inh	HP1b binding inh	JMJD2A Tudor	GLS inh	G9a block
COc1ccc2c(c1)c1ccc3c(c1n2C)C(=O)C=CC3=O	?	6.3µM*	40µM*	-2%	1.8µM*
CC(=O)N=C1SC2CS(=O)(=O)CC2N1c1ccc(-c2nc3ccc(C)cc3s2)cc1 (stereo unspecified)	-4%	nt	nt	nt	-14%
NC(c1csc(Nc2ccc(C(=O)NCCCO)cn2)n1)C1CCCCC1 (stereo unspecified)	nt	nt	nt	-7%	nt
Cn1c(=O)c2cc(S(=O)(=O)NC(C(=O)N3CCCCCC3)c3ccccc3)ccc2n(C)c1=O (stereo unspecified)	14%	77%	-3%	1%	45µM*
Fc1cccc(Cl)c1/C=C/c1cnc2ccccc2n1	5%	28%	20%	-9%	50µM*
CC(=O)c1cccc(NC(=O)CC2S/C(=N/N=C/c3ccccc3)NC2=O)c1 (stereo unspecified)	-17%	58%	3%	3%	42%[59 µM]
Cc1ccc(C)c(N2CCN(C(c3ccncc3)c3nnnn3Cc3ccccc3)CC2)c1 (stereo unspecified)	?	4%	79µM*	-8%	3.2µM*
CCCCN(CC)C(=O)c1ccc2c(c1)NC(=O)c1ccccc1S2	-10%	27%	-16%	6%	-30%[59 µM]
O=C1CS/C(=N/N=C/c2ccccc2)N1Cc1ccco1	-11%	8%	-17%	-10%	nt
CSc1sc2ccccc2[n+]1CCCS(=O)(=O)[O-]	-38%	6%	89µM*	16%	10µM*
O=C(O)c1ccc(S(=O)(=O)c2ccccc2)cc1	-28%	38%	4%	0%	-36%[12.7 µM]
O=C(O)c1cc([N+](=O)[O-])c(NCc2cccnc2)c([N+](=O)[O-])c1	?	8%	2%	0%	45µM*
COc1ccccc1OCC(=O)Nc1ccc(S(=O)(=O)N2CCOCC2)cc1	-3%	-12%	-24%	3%	79µM*
CCOc1ccc(C(=O)N/N=C(/C)C2C(=O)c3ccccc3C2=O)cc1	1%	22%	35µM*	8%	13%[59 µM]
Cc1cc(SCC(=O)c2cccc([N+](=O)[O-])c2)nc(=O)[nH]1	?	?	?	-1%	28µM*
Cc1cc(Br)ccc1NC(=O)CN1CCN(c2ccccn2)CC1	0%	50%	-13%	-9%	29%[2.33 µM]
CCN(Cc1ccccc1)C(=O)CCS(=O)(=O)c1cc2c(cc1Cl)NC(=O)CO2	4%	50%	-4%	-7%	50µM*!
CCOC(=O)Cc1csc(-n2sc3ccccc3c2=O)n1	5µM*	?	18µM*	?	1.1µM*
CC(=O)Nc1ccc2c(c1)C(C)(C)C(C)N2C (stereo unspecified)	?	21%	-17%	-11%	18µM*
Cc1ncc(CN2CCCC(C(=O)Nc3ccc(-c4ccco4)cc3)C2)cn1 (stereo unspecified)	79µM*	14%[57 µM]	-24%	1%	10%[0.501 µM]
CC(=O)Nc1ccc(NC(=O)C(Cc2ccccc2)NC(=O)C2CCCCC2)cc1 (stereo unspecified)	-4%	26%	-6%	0%	-7%
Cc1cc2cc(C(c3nnnn3Cc3ccccc3)N3CCc4ccccc43)c(=O)[nH]c2cc1C (stereo unspecified)	?	-1%	?	-1%	?
CCOc1ccc(CNC(=O)Cn2nc(C)c3c(C)n(-c4ccc(C)cc4)nc3c2=O)cc1	-32%	16%	40µM*!	9%	16%
COc1ccc(C(c2nnnn2Cc2ccccc2)N2CCN(c3nc4ccccc4s3)CC2)cc1OC (stereo unspecified)	-12%	3%	79µM*	8%	20µM*

Bioassay records deposited in PubChem by National Center for Advancing Translational Sciences (NCATS).
